In PubChem BioAssay AID584 (National Center for Advancing Translational Sciences (NCATS), 2007):
Screen size: about 71,000 compounds; about 65 (0.09%) were called active. The sample holds actives, similar compounds and a random draw of the others, so the mix is not that of the screen. The call rests on the fitted dose curve; in most records, active means well fitted curve in the direction sought with a large enough effect; inconclusive means small, poorly fitted or top-dose-only effect; inactive means flat fitted curve, though single readings scatter.

What follows are molecules tested against Beta-lactamase (Escherichia coli (strain K12)) (UniProt P00811) (assay: Promiscuous and Specific Inhibitors of AmpC Beta-Lactamase (assay with detergent)). Conditions: purified AmpC, nitrocefin hydrolysis with detergent; series mostly up to 28.7 µM.
Protocol: NIH Molecular Libraries Screening Centers Network [MLSCN]
NIH Chemical Genomics Center [NCGC]
PI Name: Shoichet, Brian K.
This aggregation profiling approach exploits the sensitivity of aggregate formation to detergent. Inhibition of b-lactamase is measured in the presence and absence of 0.01% Triton X-100. This particular assay had the prescence of 0.01% Triton X-100. See Pubchem assay "Promiscuous and Specific Inhibitors of AmpC Beta-Lactamase (assay without detergent)" for related screen. Compounds that inhibit only in the absence of detergent are considered likely promiscuous aggregators.
A screen of 1,030 compounds was performed in Brian Shoichet's lab in 96-well format. AmpC activity was measured by following the absorbance at 480 nm. Nitrocefin is a chromogenic substrate: while nitrocefin is yellow (lmax 390 nm), the product of its hydrolysis is red (lmax 486 nm, 17,000 M-1). AmpC beta lactamase was provided by Brian Shoichet and Brian Feng, UCSF.
NCGC Assay Protocol Summary:
20 mM phosphate buffer, pH 7.0
Triton X-100: No Detergent screen: 0.0001%, Detergent screen: 0.01%.
Buffer in columns 3 and 4 as negative control (no enzyme).
5.3 nM AmpC in columns 1, 2, 5-48. Titration of UCSF compound 9 control (from 10 mM, then 1:2) pin-transferred to column 2. Column 1 is neutral (100% activity).
Six uL of reagents were dispensed to 1536-well Greiner black clear bottom plates. Compounds and controls (23 nL) were transferred via Kalypsys PinTool. The plates were incubated for 15 min at room temperature, and then 2 uL of 800 uM solution of nitrocefin was added to start the reaction. The plates were immediately transferred to and read every 20 seconds for 4 min on ViewLux (Perkin-Elmer) High-throughput CCD imager using 480 nm absorbance protocol. During dispense, reagent bottles were kept submerged into 4 deg C water bath.
Keywords: NIH Roadmap, MLSCN, MLI, MLSMR, qHTS, NCGC, AmpC Beta-Lactamase, Aggregation
On the % scale 0 is the no-effect control and ±100 the full control effect.

Chain of Beta-lactamase (Escherichia coli (strain K12)) (P00811 whole entry, looked up): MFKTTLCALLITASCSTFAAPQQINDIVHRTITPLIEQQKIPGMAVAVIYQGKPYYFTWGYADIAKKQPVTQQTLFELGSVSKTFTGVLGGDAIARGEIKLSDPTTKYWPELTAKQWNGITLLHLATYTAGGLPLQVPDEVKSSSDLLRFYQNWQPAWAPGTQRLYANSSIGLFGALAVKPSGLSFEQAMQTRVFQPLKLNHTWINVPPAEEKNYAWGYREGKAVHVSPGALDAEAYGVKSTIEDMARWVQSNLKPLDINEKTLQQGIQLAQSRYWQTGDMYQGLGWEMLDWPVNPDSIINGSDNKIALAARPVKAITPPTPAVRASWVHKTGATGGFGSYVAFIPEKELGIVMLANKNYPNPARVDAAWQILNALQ

Q: Which activity change, negative = inhibition does the source give for `CC(C)Cc1ccc(S(=O)(=O)N2CCN(C(=O)c3ccco3)CC2)cc1` here?
A: The activity change, negative = inhibition was “inactive”.

Q: With `COc1ccc(C)c(Cn2c(-c3nonc3N)nc3ccccc32)c1` as the molecule, how does the activity change, negative = inhibition read?
A: Its activity change, negative = inhibition is “inactive”.

Q: Which activity change, negative = inhibition does the source give for `COc1ccccc1-c1nnc(SCC(=O)Nc2cc(C)on2)o1` here?
A: The activity change, negative = inhibition was “inactive”.

Q: Which activity change, negative = inhibition does the source give for `Cc1ccc(C)n1-c1ccncc1` here?
A: Its activity change, negative = inhibition is “inactive”.

Q: For `O=C(O)C(=O)Cc1ccc2c(c1)OCO2`, which activity change, negative = inhibition is on record?
A: The activity change, negative = inhibition was -2% [at 5.75 µM] (inactive).

Q: Which activity change, negative = inhibition does the source give for `CSCCC(NC(N)=O)C(=O)N(C)CC(=O)Nc1ccc(C)cc1` (configuration not stated) here?
A: Its activity change, negative = inhibition is “inactive”.

Q: `O=c1c(-c2ccc(F)cc2)nc2cnc(N3CCOCC3)nc2n1-c1ccccc1` was tested. Which activity change, negative = inhibition did it give?
A: Its activity change, negative = inhibition is “inactive”.

Q: Which activity change, negative = inhibition does the source give for `CC1CCN(Cc2nc3c(c(=O)n(C)c(=O)n3C)n2CCc2ccccc2)CC1` here?
A: Its activity change, negative = inhibition is “inactive”.

Q: `COc1ccc(C(=O)Nc2c(N)nc(SCC(=O)N3CCC(C)CC3)[nH]c2=O)cc1OC` was tested. Which activity change, negative = inhibition did it give?
A: Its activity change, negative = inhibition is “inactive”.

Q: Which activity change, negative = inhibition does the source give for `Cc1ccc2c(CSc3nncs3)cc(=O)oc2c1` here?
A: Its activity change, negative = inhibition is “inactive”.

Q: `CCn1c(-c2cc(OC)ccc2OC)csc1=Nc1c(C)n(C)n(-c2ccccc2)c1=O` was tested. Which activity change, negative = inhibition did it give?
A: The activity change, negative = inhibition was “inactive”.

Q: `CC(=O)NC(Cc1ccc(F)cc1)C(=O)O` (configuration not stated) was tested. Which activity change, negative = inhibition did it give?
A: Its activity change, negative = inhibition is “inactive”.

Q: Which activity change, negative = inhibition does the source give for `CC(=O)/C(C)=N\O` here?
A: The activity change, negative = inhibition was “inactive”.

Q: For `CCOc1ccc(OCC)c(NC(=O)CSc2nnc(Cn3cnc4ccccc43)n2C)c1`, which activity change, negative = inhibition is on record?
A: The activity change, negative = inhibition was “inactive”.

Q: How did the activity change, negative = inhibition turn out when `CCCCOc1ccc(C(=O)NCc2ccco2)cc1` was run?
A: The activity change, negative = inhibition was “inactive”.

Q: For `O=C(CCCn1c(=O)oc2ccccc21)Nc1cccnc1`, which activity change, negative = inhibition is on record?
A: Its activity change, negative = inhibition is “inactive”.

Q: How did the activity change, negative = inhibition turn out when `N#C/C(=C\c1ccc(O)c(O)c1)C(=O)NCc1ccccc1` was run?
A: The activity change, negative = inhibition was “inactive”.

Q: With `CCOC(=O)C1CCN(C(=O)C2CCN(S(=O)(=O)N3CCCC3)CC2)CC1` as the molecule, how does the activity change, negative = inhibition read?
A: The activity change, negative = inhibition was “inactive”.

Q: Which activity change, negative = inhibition does the source give for `COc1ccc(CCN2CNc3c(c(=O)n(C)c(=O)n3C)C2)cc1OC` here?
A: The activity change, negative = inhibition was “inactive”.

Q: For `NCC[Se][Se]CCN`, which activity change, negative = inhibition is on record?
A: Its activity change, negative = inhibition is -3% [at 5.75 µM] (inactive).

Q: How did the activity change, negative = inhibition turn out when `COc1cccc(NC(=O)c2ccccc2SC)c1` was run?
A: Its activity change, negative = inhibition is “inactive”.

Q: With `CC(C)CSC[C@@H]1O[C@H](n2cnc3c(N)nccc32)[C@H](O)[C@@H]1O` as the molecule, how does the activity change, negative = inhibition read?
A: The activity change, negative = inhibition was -4% [at 5.75 µM] (inactive).

Q: With `CCCCc1nc2ccccc2c(NC(=O)CN2CCN(C)CC2)c1CCC` as the molecule, how does the activity change, negative = inhibition read?
A: Its activity change, negative = inhibition is “inactive”.

Q: Which activity change, negative = inhibition does the source give for `O=C(O)Cc1ccc(-c2ccccc2)cc1` here?
A: Its activity change, negative = inhibition is “inactive”.

Q: With `COc1ccc(CCNC(=O)CSc2nc(C)nc3c2oc2ccccc23)cc1OC` as the molecule, how does the activity change, negative = inhibition read?
A: Its activity change, negative = inhibition is “inactive”.

Q: Which activity change, negative = inhibition does the source give for `COc1cc(C[C@H](C)N)c(OC)cc1I` here?
A: Its activity change, negative = inhibition is “inactive”.

Q: How did the activity change, negative = inhibition turn out when `COC(=O)c1sc(=S)n(-c2ccccc2)c1N` was run?
A: Its activity change, negative = inhibition is “inactive”.
